From publication PMC4336329 (PLoS ONE, 2015) come the findings set out here.

Hit rate of the full screen: of about 310,000 compounds, about 14,000 (4.5%) showed an effect of 50% or more. The effect is printed as a negative number. Only a selection was taken, and strong results are over-represented in it overall.
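Further: peak tail current of the secondary pulse compared with the same well before compound.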

Chain of human ether-à-go-go-related gene (hERG) potassium channel (Q12809 whole entry, looked up): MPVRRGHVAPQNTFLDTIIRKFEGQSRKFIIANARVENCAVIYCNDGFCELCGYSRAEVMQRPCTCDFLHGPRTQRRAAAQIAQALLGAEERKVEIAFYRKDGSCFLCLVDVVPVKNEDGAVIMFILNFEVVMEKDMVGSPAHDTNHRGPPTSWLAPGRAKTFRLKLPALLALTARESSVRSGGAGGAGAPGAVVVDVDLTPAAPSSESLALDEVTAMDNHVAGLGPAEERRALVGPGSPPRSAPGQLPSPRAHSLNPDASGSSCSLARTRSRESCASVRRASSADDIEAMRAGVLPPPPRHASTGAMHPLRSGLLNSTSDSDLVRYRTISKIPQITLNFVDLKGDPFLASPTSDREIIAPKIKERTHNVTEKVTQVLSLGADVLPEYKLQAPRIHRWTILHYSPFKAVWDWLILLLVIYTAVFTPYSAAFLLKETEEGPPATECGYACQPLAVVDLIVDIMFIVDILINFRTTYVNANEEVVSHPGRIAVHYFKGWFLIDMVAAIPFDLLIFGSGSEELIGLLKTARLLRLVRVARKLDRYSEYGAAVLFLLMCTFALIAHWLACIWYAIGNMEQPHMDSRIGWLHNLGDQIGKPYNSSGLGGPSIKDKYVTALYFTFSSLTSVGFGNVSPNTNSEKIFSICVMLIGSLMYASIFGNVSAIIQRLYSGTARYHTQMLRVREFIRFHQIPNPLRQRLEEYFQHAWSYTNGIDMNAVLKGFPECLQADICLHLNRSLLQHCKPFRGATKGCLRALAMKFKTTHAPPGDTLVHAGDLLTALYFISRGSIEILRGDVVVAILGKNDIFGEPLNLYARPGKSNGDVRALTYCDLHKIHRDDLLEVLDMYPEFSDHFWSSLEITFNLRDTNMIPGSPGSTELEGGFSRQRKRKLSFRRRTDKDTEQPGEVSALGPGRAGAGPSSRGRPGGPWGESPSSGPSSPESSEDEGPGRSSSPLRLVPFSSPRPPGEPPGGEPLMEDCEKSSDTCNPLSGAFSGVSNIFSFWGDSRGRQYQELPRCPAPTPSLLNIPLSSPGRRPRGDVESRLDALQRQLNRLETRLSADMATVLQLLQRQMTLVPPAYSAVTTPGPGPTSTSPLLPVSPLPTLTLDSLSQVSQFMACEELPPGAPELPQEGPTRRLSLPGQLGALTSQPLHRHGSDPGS

This test has as its target human ether-à-go-go-related gene (hERG) potassium channel (human, UniProt Q12809). Description: primary screen, population patch clamp on CHO cells stably expressing hERG; higher = less effect of the substance.
On to `O=C(Nc1nnc(CCN2CCCCC2)s1)c1ccc(Br)cc1`, for which the “hERG current change (%, negative = inhibition) at 10uM” value was -51.4%.
As for `CC1(C)Cc2c(C#N)c(NCCO)nc(-c3ccco3)c2CO1`, the figure is -4.23%; as for `N#CC1=C(SCC(=O)Nc2cccc3cccnc23)NC(=O)C(C#N)C12CCCCC2` (centres unmarked), -20.7%; as for `Cl.Clc1cccc(Nc2nc(N3CCOCC3)nc(N3CCOCC3)n2)c1`, 16.9%.
With `C=CCn1c(SCC(=O)Nc2cc(C)on2)nc2sc3c(c2c1=O)CCCC3` the figure was -4%; with `Cc1ccc(-c2csc(NC(=S)NC(=O)c3cc4ccccc4o3)n2)cc1`, 7.09%; with `COc1cccc(C(c2c(C)[nH]n(-c3ccccc3)c2=O)c2c(C)[nH]n(-c3ccccc3)c2=O)c1O`, -4.28%.
As for `O=C1CCN(CCc2ccccc2)CCN1[C@H](CO)Cc1ccccc1`, the figure is -44.4%; as for `CCc1ccc(-c2nc(CN3CCC(C(=O)NCCN(CC)c4ccccc4)CC3)c(C)o2)cc1`, -69.5%.
Consider `O=C(Nc1ccc(Nc2ccncc2)cc1)c1ccc([N+](=O)[O-])cc1`, for which the “hERG current change (%, negative = inhibition) at 10uM” value is -59.5%.
With `O=C(O)C(=O)O.O=[N+]([O-])c1ccc(N2CCN(Cc3ccc([N+](=O)[O-])o3)CC2)cc1` the figure was -71.1%.
With `CCn1nnnc1SCC(=O)Nc1cc(OC)cc(OC)c1` the figure was 11.8%.
For `O=C(COc1ccc2ccccc2c1)N/N=C/C1CC=CCC1` (centres unmarked), the “hERG current change (%, negative = inhibition) at 10uM” value is 1.93%.
With `Cc1ccc(N(C(=O)c2csnn2)C(C(=O)NC2CCCCC2)c2cccnc2)c(C)c1` (centres unmarked) the figure was -5.38%.
With `CN1CCN(c2ccc([N+](=O)[O-])cc2C(=O)c2ccccc2)CC1` the figure was -54.2%; with `CCCCOc1ccc(C(=S)N2CCC(C(N)=O)CC2)cc1`, 6.67%.
With `CCOc1ccc(OCC)c(S(=O)(=O)NCc2ccccn2)c1` the figure was -1.02%; with `O=C(CNCC1(N2CCOCC2)CCCCC1)Nc1ccc(Cl)cc1`, -78.8%.
On to `O=S(=O)(c1cccs1)N1CCN(Cc2nc3ccccc3s2)CC1`, for which the “hERG current change (%, negative = inhibition) at 10uM” value is recorded as -27.8%.
As for `CC1(C)C=C2[C@H]3CC[C@@H]4[C@@]5(C)CCC(=O)C(C)(C)[C@@H]5CC[C@@]4(C)[C@]3(C)CC[C@@]2(C(=O)O)CC1`, the figure is -1.05%; as for `CCN(CC)CCCN=C1N[C@@H](c2ccccc2)C(C(=O)OC)=C(C)N1CC`, 14.6%; as for `CCN(Cc1nc2ccccc2c(=O)[nH]1)Cc1cc(=O)oc2cc(OC)ccc12`, -51.1%.
On to `COc1cc(OC)cc(C(=O)NCC2CCCN(Cc3ccc(SC)cc3)C2)c1` (centres unmarked), for which the “hERG current change (%, negative = inhibition) at 10uM” value is -72.3%.
With `CCSc1nnc2c(Cl)cc(Cl)cn12` the figure was 5.28%.
With `CCOC(=O)C1=C(c2ccccc2)Nc2ncnn2C1c1ccc(OC)c(OC)c1OC` (centres unmarked) the figure was -5.55%; with `CCCCON1C(=O)c2cccc3cccc(c23)C1=O`, -4.38%; with `Cc1cc(N2CCN(c3ccccc3)CC2)n2cc(-c3ccccc3)nc2n1`, -75.3%.
Turning to `CC(=O)COc1ccc2c(-c3cccc([N+](=O)[O-])c3)cc(=O)oc2c1`, the “hERG current change (%, negative = inhibition) at 10uM” value is reported as -25.9%.
On to `Cc1ccc(CNc2nc3ccccc3n3nnnc23)cc1`, for which the “hERG current change (%, negative = inhibition) at 10uM” value was 10.6%.
As for `CC1CCCCN1C(=O)c1cc2nc(-c3ccccc3)cc(-c3ccccc3)n2n1` (centres unmarked), the figure is -14.5%.
As for `COc1ccccc1CNS(=O)(=O)c1cc2c3c(c1)CCN3C(=O)CC2`, the figure is -4.02%; as for `CCc1ccc(C(=O)NNC(=O)CCc2nc3ccccc3c(=O)[nH]2)cc1`, -7.54%.
As for `COC(=O)c1cn(NC(=O)Cc2cccc(OC)c2)c(=O)c2ccccc12`, the figure is 12%; as for `COc1cccc(-n2c(SCC(=O)Nc3nccs3)nnc2-c2ccoc2C)c1`, -76.8%; as for `Cc1cccc(OCCCC(=O)Nc2ccc(N(C)C)cc2)c1`, -5.54%.
For `CC(C)C(=O)Nc1c(-c2ccc(Cl)cc2)c(=O)c2ccccc2n1C`, the “hERG current change (%, negative = inhibition) at 10uM” value is 20.9%.
Consider `O=C(Nc1ccc2c(c1)OCO2)NC1CCN(Cc2ccccc2)CC1`, for which the “hERG current change (%, negative = inhibition) at 10uM” value is given as -24.8%.
As for `COc1ccc(C2=NOC(C(=O)N3CCOCC3)C2)cc1OC` (centres unmarked), the figure is 11.6%.
As for `CC(C)NC(=O)C1CCN(C2CCN(Cc3nc(C(C)C)cs3)CC2)CC1`, the figure is -49.5%.
As for `O=C(NC1CCCC1)C(c1ccncc1)N(C(=O)c1csnn1)c1ccc(Cl)cc1` (centres unmarked), the figure is -10.4%; as for `O=C(c1ccc(CN2CCc3ccccc3C2)cc1)N1CCN(c2ccc(F)cc2)CC1`, -68.6%; as for `COc1cc(/C=C(\C#N)C(=O)Nc2cccc(C(=O)O)c2)ccc1OCc1ccc(F)cc1`, 22.6%.
With `Cc1ncc(CN2CCC(CO)(CCc3ccccc3)CC2)s1`, the “hERG current change (%, negative = inhibition) at 10uM” value is recorded as -60.4%.
As for `Fc1ccc2[nH]c3c(N4CCN(C5CCCCC5)CC4)ncnc3c2c1`, the figure is -46.7%; as for `Cc1cccc(CN2CCN(Cc3cccc4nonc34)CC2CCO)n1` (centres unmarked), -24.1%; as for `O=C(Nc1cccnc1)c1ccccc1NS(=O)(=O)c1ccc(F)cc1`, -11.5%.
As for `CCCCN(C)Cc1c(C)[nH]c2ccc(OCC)cc2c1=O`, the figure is -39.9%.
